Screen size: about 360,000 compounds; about 3,800 (1.1%) were called active. The sample holds actives, similar compounds and a random draw of the others, so the mix is not that of the screen. Unmarked numbers belong to inactive results.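 Rule for the calls: active = compounds causing at least 50% loss of cell viability in the single-dose screen, relative to plate controls; inactive = the rest.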
experiment: TRAIL-exposed caspase-8 expressing cell killing – NB7+C8 cells, ATPlite luminescence, TRAIL sensitizer project, primary screen (AID 624354); settings: at 10 µM, stronger effect = higher value

Q: With COc1ccc(NC(=O)C2(C)Cc3c(-c4cccc(NC(C)=O)c4)ccnc3O2)cc1OC (stereo not given) as the compound, how does the inhibition (viability loss, TRAIL sensitization) read?
A: 4.61%

Q: Which inhibition (viability loss, TRAIL sensitization) does the source give for COc1ccc2oc(N)nc2c1 here?
A: 4.55%

Q: With COc1ccc(CCN2CNc3c(c(=O)n(C)c(=O)n3C)C2)cc1OC as the compound, how does the inhibition (viability loss, TRAIL sensitization) read?
A: 7.29%

Q: With Cc1ccc(-c2cn3cc(C)ccc3n2)cc1 as the compound, how does the inhibition (viability loss, TRAIL sensitization) read?
A: 87.8% (active)

Q: With Cc1ccc(S(=O)(=O)/N=C(\CN2CCOCC2)N2CCOCC2)cc1 as the compound, how does the inhibition (viability loss, TRAIL sensitization) read?
A: -0.117%

Q: With CC1CCCCC1NC(=O)CCS(=O)(=O)c1ccc2c(c1)NC(=O)CO2 (stereo not given) as the compound, how does the inhibition (viability loss, TRAIL sensitization) read?
A: -18.2%

Q: For CCCOC1CCCN(Cc2cn(C)nc2-c2ccccc2F)C1 (stereo not given), which inhibition (viability loss, TRAIL sensitization) is on record?
A: 3.04%

Q: For Cc1cc(Cl)c2oc(C(=O)N3CCC(O)(c4ccccc4)CC3)c(C)c2c1, which inhibition (viability loss, TRAIL sensitization) is on record?
A: 12.6%

Q: Which inhibition (viability loss, TRAIL sensitization) does the source give for CS(=O)(=O)N(Cc1ccc(Cl)cc1)c1ccc(C(=O)NCCSCc2ccco2)cc1 here?
A: -4.92%

Q: For COc1ccc(N2CCN(C(=O)C3CCN(S(=O)(=O)c4ccc(C)cc4)CC3)CC2)cc1, which inhibition (viability loss, TRAIL sensitization) is on record?
A: -4.63%

Q: For Cc1ccc(NC(=O)CCCNC(=O)c2ccc(Cl)cc2)cc1S(=O)(=O)N1CCOCC1, which inhibition (viability loss, TRAIL sensitization) is on record?
A: 3.06%

Q: For Cc1cc(C)cc(OCc2nnc(SCC(=O)OC3CCCCC3)o2)c1, which inhibition (viability loss, TRAIL sensitization) is on record?
A: -14.3%

Q: Which inhibition (viability loss, TRAIL sensitization) does the source give for COc1cccc(NC(=O)COC(=O)c2ccc3ccccc3n2)c1 here?
A: -11.3%

Q: Which inhibition (viability loss, TRAIL sensitization) does the source give for NNC(=O)C1CCCn2c1nc1sc3c(c1c2=O)CCCC3 (stereo not given) here?
A: 55.9% (active)

Q: With Cc1ccc(-c2nc(-c3cccnc3)sc2CC(=O)Nc2ccc(C)c(Cl)c2)cc1 as the compound, how does the inhibition (viability loss, TRAIL sensitization) read?
A: 18.7%

Q: Which inhibition (viability loss, TRAIL sensitization) does the source give for COc1ccc(CCc2nnc(CCC(=O)NCc3cnn(-c4ccccc4C)c3)o2)cc1 here?
A: 2.59%

Q: For Cn1c(CC(=O)NNC(=O)c2ccccc2F)nc2ccccc21, which inhibition (viability loss, TRAIL sensitization) is on record?
A: 11.4%

Q: For COc1ccc(-c2ccnc(SCC(=O)N3CCOCC3)n2)cc1, which inhibition (viability loss, TRAIL sensitization) is on record?
A: 28%

Q: Which inhibition (viability loss, TRAIL sensitization) does the source give for O=c1oc2ccccc2cc1-c1cn(-c2ccccc2)c(=S)[nH]1 here?
A: 82.7% (active)

Q: With CCC(CC)c1nnc(NS(=O)(=O)Cc2ccccc2)s1 as the compound, how does the inhibition (viability loss, TRAIL sensitization) read?
A: -5.15%

Q: Which inhibition (viability loss, TRAIL sensitization) does the source give for CC(C)CC(=O)N1CCN(Cc2ccccc2Br)CC1 here?
A: -13.2%

Q: With CCN(CC(=O)Nc1ccc(C)c(S(=O)(=O)N(C)C)c1)Cc1ccccc1 as the compound, how does the inhibition (viability loss, TRAIL sensitization) read?
A: 9.33%

Q: Which inhibition (viability loss, TRAIL sensitization) does the source give for Cn1c(NCc2cccnc2)nc2cc(-c3ccc(F)cc3)sc2c1=O here?
A: 12.2%

Q: Which inhibition (viability loss, TRAIL sensitization) does the source give for COc1ccc(C(=O)NCC[N+](C)(C)C)cc1 here?
A: -3.08%

Q: For COc1ccc(-n2nnnc2SCC(=O)NCc2cccs2)cc1, which inhibition (viability loss, TRAIL sensitization) is on record?
A: 1.36%

Q: Which inhibition (viability loss, TRAIL sensitization) does the source give for COCCn1c(SCC(=O)Nc2nc(C)cs2)nnc1C(C)C here?
A: -5.23%

Q: Which inhibition (viability loss, TRAIL sensitization) does the source give for O=[N+]([O-])c1cc(Br)c(O)c(/C=N/Nc2nc3ccccc3s2)c1 here?
A: 51.2% (active)

Q: With O=C(CN1C(=O)NC(Cc2ccccc2)(Cc2ccccc2)C1=O)NCC1CCCCC1 as the compound, how does the inhibition (viability loss, TRAIL sensitization) read?
A: -33.8%

Q: Which inhibition (viability loss, TRAIL sensitization) does the source give for C[C@H](NC(=O)C1CC(=O)N(c2ccc3c(c2)OCCO3)C1)C(=O)N1CCC(C(=O)O)CC1 (stereo not given in full) here?
A: -9.83%

Q: For Oc1cccc2cc(-c3ccncc3)cnc12, which inhibition (viability loss, TRAIL sensitization) is on record?
A: 47.7%

Q: With O=C(NC(Cc1ccc(O)cc1)C(=O)O)/C(=C/c1ccccc1)NC(=O)c1ccccc1 (stereo not given) as the compound, how does the inhibition (viability loss, TRAIL sensitization) read?
A: -22.8%

Q: Which inhibition (viability loss, TRAIL sensitization) does the source give for O=C(NCCCN1CCCCC1)C1CC(=O)N(CCc2ccccc2)C1 (stereo not given) here?
A: 1%

Q: Which inhibition (viability loss, TRAIL sensitization) does the source give for COc1ccc(CC(N)c2csc(NC(=O)NC(c3ccccc3)c3ccccc3)n2)cc1 (stereo not given) here?
A: 44.6%

Q: With C=CCN(c1ccc(C(=O)Nc2cc(C)cc(C)c2)cc1)S(C)(=O)=O as the compound, how does the inhibition (viability loss, TRAIL sensitization) read?
A: -8.04%

Q: Which inhibition (viability loss, TRAIL sensitization) does the source give for CCc1ccc(-c2cc(C(=O)NN3CCN(C)CC3)c3ccccc3n2)cc1 here?
A: 58.3% (active)

Q: With COc1ccc(S(=O)(=O)N2CCOCC2)cc1NC(=O)CC1CC2CCC1C2 (stereo not given) as the compound, how does the inhibition (viability loss, TRAIL sensitization) read?
A: -19.8%

Q: With O=C(CNS(=O)(=O)c1ccc(Br)s1)NCc1ccc2c(c1)OCO2 as the compound, how does the inhibition (viability loss, TRAIL sensitization) read?
A: 0.95%

Q: With CNc1cncc(-c2cccc(C(=O)N3CCOCC3)c2)n1 as the compound, how does the inhibition (viability loss, TRAIL sensitization) read?
A: -18.4%

Q: For CC(C)C[C@H]1CNC(=S)N1C[C@H]1CCCN1C[C@H](Cc1ccc(O)cc1)N1C[C@H](Cc2ccc(O)cc2)N(CC2CCCCC2)C1=S, which inhibition (viability loss, TRAIL sensitization) is on record?
A: 9.11%

Q: Which inhibition (viability loss, TRAIL sensitization) does the source give for CCC(C(=O)Nc1c(C)cccc1C)n1c(-c2cc(C)cs2)nc2ccccc21 (stereo not given) here?
A: 9.25%

Q: For COc1ccc(C(=O)NC(C)Cn2nc(C)cc2C)cc1OC1CCN(C(C)=O)CC1 (stereo not given), which inhibition (viability loss, TRAIL sensitization) is on record?
A: 8.29%

Q: With CC(CC(=O)N1CCN(c2ccccc2)CC1)S(=O)(=O)c1ccc2c(c1)NC(=O)CS2 (stereo not given) as the compound, how does the inhibition (viability loss, TRAIL sensitization) read?
A: 23.3%

Q: Which inhibition (viability loss, TRAIL sensitization) does the source give for Cc1ccc(NC(=O)CCC(=O)N2CCC(c3ccccc3)=N2)cc1S(=O)(=O)N1CCCCC1 here?
A: 18.8%

Q: With COc1ccc(N2CC(C(=O)N[C@@H](C)C(=O)N3CCCCC3)CC2=O)cc1 (stereo not given in full) as the compound, how does the inhibition (viability loss, TRAIL sensitization) read?
A: 5.67%

Q: For N#CCCN(C(=S)Nc1ccc(Cl)c(Cl)c1)C1CCCCC1, which inhibition (viability loss, TRAIL sensitization) is on record?
A: -41.1%

Q: Which inhibition (viability loss, TRAIL sensitization) does the source give for COC(=O)c1cccc(C(=O)N2CCCC(Nc3ccc4c(c3)OCCO4)C2)c1 (stereo not given) here?
A: -3.93%

Q: With O=C(/C=C/c1ccc2c(c1)OCCO2)c1ccc(O)cc1 as the compound, how does the inhibition (viability loss, TRAIL sensitization) read?
A: 58.1% (active)

Q: With Cn1c(-c2ccc(C(=O)c3ccccc3)s2)nc2ccccc21 as the compound, how does the inhibition (viability loss, TRAIL sensitization) read?
A: 66.6% (active)

Q: With COc1ccc(C2c3c(C)nn(-c4ccccc4)c3NC(=O)N2c2ccccc2)cc1 (stereo not given) as the compound, how does the inhibition (viability loss, TRAIL sensitization) read?
A: -5.29%

Q: For COc1ccc(OC)c(/C=N/NC(=O)c2ccc[n+](CC(=O)c3ccccc3)c2)c1, which inhibition (viability loss, TRAIL sensitization) is on record?
A: -13.4%

Q: For Cn1c(=NC(=O)c2ccco2)sc2cccc(F)c21, which inhibition (viability loss, TRAIL sensitization) is on record?
A: 47.7%

Q: With O=C(Nc1nnc(Cc2ccc(Cl)cc2)s1)c1ccncc1 as the compound, how does the inhibition (viability loss, TRAIL sensitization) read?
A: -4.66%

Q: With O=C1/C(=C\c2ccc([N+](=O)[O-])cc2)CS(=O)(=O)C/C1=C/c1ccc([N+](=O)[O-])cc1 as the compound, how does the inhibition (viability loss, TRAIL sensitization) read?
A: 91.8% (active)

Q: With Cc1ccc(-c2cn3cc([N+](=O)[O-])ccc3n2)cc1 as the compound, how does the inhibition (viability loss, TRAIL sensitization) read?
A: 56.8% (active)

Q: For CCOc1ccc2cc(C#N)c(SCC(=O)OC)nc2c1, which inhibition (viability loss, TRAIL sensitization) is on record?
A: 51.7% (active)

Q: Which inhibition (viability loss, TRAIL sensitization) does the source give for CC1CCN(C(=O)c2cccc(S(=O)(=O)N3CCCc4ccccc43)c2)CC1 here?
A: 9.56%

Q: Which inhibition (viability loss, TRAIL sensitization) does the source give for C/C(=N\NC(=O)c1cc(-c2ccc(O)cc2)nc2ccccc12)c1cccnc1 here?
A: 3.5%

Q: With C=CCn1c(C)cc(C2=NNC(=NCC)SC2)c1C as the compound, how does the inhibition (viability loss, TRAIL sensitization) read?
A: 92.8% (active)

Q: With C[C@@H]1CC2=C(C(=O)OC(C)(C)O2)[C@@H](C2CC2)O1 as the compound, how does the inhibition (viability loss, TRAIL sensitization) read?
A: -8.67%

Q: Which inhibition (viability loss, TRAIL sensitization) does the source give for O=C(Nc1ccc(OC(F)(F)F)cc1)c1ccc2c(c1)no[n+]2[O-] here?
A: 86.8% (active)

Source: PubChem BioAssay AID624354 (Sanford-Burnham Center for Chemical Genomics, 2012)
